We go through nine molecules from PubChem BioAssay (Tox21).

Assay [1] in a line: qHTS assay to identify small molecule agonists of H2AX - cell viability counter screen (AID 1224847; calls by dose curve; further: top concentration of the series differs between compounds; nearly all actives have a fitted effect of over 30% in size). In outline:
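CHO-K1 cells plated overnight at 37C, then exposed 3 h at 37C to compounds at 15 concentrations (0.76% DMSO final). Viability by CellTiter-Glo luminescence after 30 min at room temperature.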
(qHTS replaces the single test concentration by a dilution series.)

Assay [2] can be described thus: qHTS RealTime-Glo MT Cell Viability Assay in HepG2 cells - 24 hour (AID 1224867). Further: nearly all actives have a fitted effect of over 50% in size. In outline:
(§1)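 Tox21 10K library screened in qHTS format on HepG2 cells carrying RealTime-Glo reagents. Compounds were added after a 5 h preincubation, and the luminescent signal from continuous culture was measured repeatedly during 40 h treatment.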

Assay [3] in a line: qHTS RealTime-Glo MT Cell Viability Assay in HEK293 cells - 32 hour (AID 1224868). Further: nearly all actives have a fitted effect of over 50% in size. Further: potency means the concentration at half of the fitted maximal effect. In outline: (§2)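 Luminescence generated by NanoLuc from substrate produced by living HEK293 cells served as the viability signal. Each value reflects the reading at its stated time point during continuous 40 h compound exposure at 37 C.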
A short description of assay [4]: A CellTox Green Cytotoxicity Assay to monitor cytotoxicity in HEK293 cells - 0 hour (AID 1224869). Further: nearly all actives have a fitted effect of over 50% in size. In outline: (§3)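 HEK293 cells premixed with CellTox Green dye were seeded at 600 cells/well and left 5 h at 37 C/5% CO2 before pin transfer of 23 nL compound in DMSO. Fluorescence from dye bound to dead-cell DNA was read during 40 h treatment.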
The nature of assay [5]: qHTS RealTime-Glo MT Cell Viability Assay in HepG2 cells - 40 hour (AID 1224870). Further: nearly all actives have a fitted effect of over 50% in size. In outline: (§4)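 HepG2 cells mixed with RealTime-Glo MT reagents (NanoLuc plus cell-permeant prosubstrate) were seeded at 600 cells/well, incubated 5 h at 37 C/5% CO2, then pinned with compounds in DMSO; nonlytic luminescence tracked viability during 40 h treatment.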
Assay [6] is described as follows: A CellTox Green Cytotoxicity Assay to monitor cytotoxicity in HEK293 cells - 40 hour (AID 1224871). Further: nearly all actives have a fitted effect of over 45% in size. Further: potency means the concentration at half of the fitted maximal effect. Summed up:
as §3

Assay [7] in a line: qHTS RealTime-Glo MT Cell Viability Assay in HEK293 cells - 16 hour (AID 1224872). Further: nearly all actives have a fitted effect of over 50% in size. Further: potency means the concentration at half of the fitted maximal effect. Summed up:
as §2

A short description of assay [8]: qHTS RealTime-Glo MT Cell Viability Assay in HepG2 cells - 8 hour (AID 1224873). Further: nearly all actives have a fitted effect of over 55% in size. In outline: as §4
Assay [9] is described as follows: qHTS RealTime-Glo MT Cell Viability Assay in HEK293 cells - 40 hour (AID 1224874). Further: nearly all actives have a fitted effect of over 50% in size. Further: potency means the concentration at half of the fitted maximal effect. The note with it: RealTime-Glo luminescence; max response: hits give low values. In outline: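 HEK293 cells mixed with RealTime-Glo reagents (NanoLuc plus cell-permeant prosubstrate) at 600 cells/well, preincubated 5 h at 37 C/5% CO2, then given 23 nL compound in DMSO. Nonlytic luminescence from viable cells was read at 0, 8, 16, 24, 32 and 40 h.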

The nature of assay [10]: A CellTox Green Cytotoxicity Assay to monitor cytotoxicity in HEK293 cells - 24 hour (AID 1224875). Further: nearly all actives have a fitted effect of over 45% in size. Further: potency means the concentration at half of the fitted maximal effect. In outline:
as §3

Assay [11] can be described thus: A CellTox Green Cytotoxicity Assay to monitor cytotoxicity in HepG2 cells - 16 hour (AID 1224876). Further: nearly all actives have a fitted effect of over 45% in size. Further: potency means the concentration at half of the fitted maximal effect. Summed up: (§5)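 HepG2 cells were seeded together with the CellTox Green dye at 600 cells/well, left 5 h at 37 C/5% CO2, then given compounds in DMSO. Fluorescence from dye bound to dead-cell DNA was read repeatedly over 40 h of treatment at 37 C.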
Assay [12] can be described thus: qHTS RealTime-Glo MT Cell Viability Assay in HepG2 cells - 32 hour (AID 1224877). Further: nearly all actives have a fitted effect of over 55% in size. In outline: as §1
Assay [13] can be described thus: A CellTox Green Cytotoxicity Assay to monitor cytotoxicity in HepG2 cells - 24 hour (AID 1224878). Further: nearly all actives have a fitted effect of over 45% in size. Further: potency means the concentration at half of the fitted maximal effect. In outline:
as §5

Assay [14] is described as follows: A CellTox Green Cytotoxicity Assay to monitor cytotoxicity in HepG2 cells - 40 hour (AID 1224879). Further: nearly all actives have a fitted effect of over 40% in size. Further: potency means the concentration at half of the fitted maximal effect. Summed up: as §5
Assay [15] is described as follows: qHTS assay to identify small molecule agonists of the hypoxia (HIF-1) signaling pathway - cell viability counter screen (AID 1224844; calls by dose curve; further: nearly all actives have a fitted effect of over 50% in size; further: potency means the concentration at half of the fitted maximal effect). In outline: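 HRE-bla ME-180 cells in medium with 0.5% dialyzed FBS were preincubated 5 hrs at 37C, exposed to compounds for 17 hrs, then viability was read as CellTiter-Glo luminescence after 30 min at room temperature, in the reporter wells.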

A short description of assay [16]: qHTS assay to identify small molecule agonists of H2AX (AID 1224845; active means well fitted activation curve with a large enough effect in the signal ratio in the repeat runs, not every such curve was filed as active; the % refers to the signal ratio). In outline:
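Wild-type CHO-K1 cells plated overnight, then exposed 3 hr at 37C to compounds at 15 concentrations (0.76% DMSO). Lysed, then HTRF anti-pH2AX(S139)-cryptate/anti-H2AX-d2 detection after 24 hr at room temperature; emissions 665 and 620 nm.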

Assay [17] in a line: qHTS assay to identify small molecule antagonists of the estrogen related receptor (ERR) signaling pathway from Tox21 library (AID 1224848). Further: nearly all actives have a fitted effect of over 50% in size. Further: potency means the concentration at half of the fitted maximal effect. In outline:
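Screening used an ERR reporter line supplied by NTP, exposed for 18 h at 37 C to library compounds delivered in DMSO. Signal was luciferase luminescence developed with ONE-Glo at room temperature for 30 min.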

A short description of assay [18]: qHTS assay to identify small molecule agonists of the estrogen related receptor (ERR) signaling pathway from Tox21 library (AID 1224849; calls by dose curve; further: nearly all actives have a fitted effect of over 15% in size). The note with it: ERR reporter cell line, ONE-Glo luciferase, 18 h; at 92.4 µM (top of the series) unless noted. In outline:
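ERR reporter cell line (NTP) seeded, rested 6 h at 37 C/5% CO2, then pinned with Tox21 compounds in DMSO. After 18 h at 37 C, ONE-Glo luciferase luminescence was read following 30 min at room temperature.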

Assay [19] is described as follows: qHTS assay to identify small molecule agonists of the hypoxia (HIF-1) signaling pathway (AID 1224846; active means well fitted activation curve with a large enough effect in the signal ratio in the repeat runs, not every such curve was filed as active; the % refers to the signal ratio). In outline:
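HRE-bla ME-180 cells (beta-lactamase reporter under hypoxia response element) were plated at 2,000 cells/well in medium with 0.5% dialyzed FBS, rested 5 hrs, then given compounds in DMSO for 17 hrs at 37C, 5% CO2. Reporter induction was read with CCF4-AM FRET substrate.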

Values without a mark were called inactive. Records with an inconclusive call do not appear. Activity calls are given as the source filed them. Unless noted, the call rests on the fitted dose curve; in most records, active means well fitted curve in the direction sought with a large enough effect in the repeat runs; inconclusive means weak or mixed curves; inactive means no such curve, though single readings can be large; an effect the other way counts as inactive or inconclusive.
On the % scale 0 is the no-effect control and ±100 the full control effect.

Turning to `CC(C)O`, the Potency entry in assay [1], in assay [2], in [3], in [4], in [5] and in assay [6] was “inactive” in each case. Moreover, the Potency result in assay [7], in assay [10], in [11], in [12], in assay [13] and in [14] was “inactive” throughout. The call in [8] was inactive. The max response in assay [9] was -1.12%.

`CCCN(CCC)C(=O)C(CCC(=O)O)NC(=O)c1ccccc1` (stereo unspecified): the Potency result in assay [15], in assay [16], in assay [17], in assay [2], in assay [3] and in assay [4] was “inactive” each time. The Potency result in [5], in [6], in assay [7], in [10], in [11] and in assay [12] was “inactive” in each case. Besides, the Potency result in [13] and in assay [14] was “inactive” each time. Also, the activity change, positive = activation in assay [18] is 0.999% [at 42.5 µM]. The molecule was called inactive in [8]. The max response in assay [9] was 3.51%.

Take `O=C1CCN(c2ccccc2)N1`: the Potency result in assay [15], in assay [1], in [2], in assay [3], in [4] and in assay [5] was “inactive” each time. The Potency entry in assay [6], in assay [7], in [10], in assay [11], in [12] and in [13] was “inactive” throughout. In assay [14], the Potency result was “inactive”. For the same molecule, the call in [19] and in assay [8] was inactive. In addition, in assay [17], the Potency is 17.3 µM (active). Further, the activity change, positive = activation in assay [18] is -36.4%. For the same molecule, the max response in assay [9] is 4.28%.

`COc1ccc(Nc2ccc(OC)cc2)cc1`: the Potency entry in [1], in assay [17], in [2], in assay [4], in assay [5] and in assay [6] was “inactive” each time. Further, the Potency entry in assay [10], in [11], in [12], in [13] and in assay [14] was “inactive” each time. Also, the activity change, positive = activation in assay [18] is 38% (active). The Potency in assay [3] is 25 µM (active); in assay [9], 28.1 µM (active). Also, the molecule was called inactive in assay [8].

As to `O=C1CCCCC1C1CCCCC1` (stereo unspecified), the Potency entry in assay [16], in assay [1], in assay [2], in assay [3], in assay [4] and in assay [5] was “inactive” throughout. Besides, the Potency entry in [6], in assay [7], in assay [10], in [11], in [12] and in assay [14] was “inactive” throughout. Further, the molecule was called inactive in [19] and in [8]. The max response in [9] is 11.8%.

Consider `COc1cc2c(cc1N)oc1ccccc12`, for which the outcome in [19] and in assay [8] was inactive. In addition, the Potency entry in assay [1], in [17], in [2], in assay [4], in [5] and in assay [6] was “inactive” in each case. Moreover, the Potency entry in [10], in assay [11], in [12], in assay [13] and in assay [14] was “inactive” each time.

Consider `Clc1cccc(-c2cc(Cl)cc(Cl)c2)c1`, for which the figures for the Potency in assay [15], in assay [6] and in assay [10] were 53 µM (active), 37.5 µM (active) and 42.1 µM (active), respectively. Besides, the Potency result in assay [17], in assay [2], in assay [3], in assay [4], in assay [5] and in [7] was “inactive” each time. For the same molecule, the Potency entry in assay [11] and in assay [12] was “inactive” each time. Besides, in assay [18], the activity change, positive = activation was -3.25%. Also, in assay [9], the max response is -9.77%.

Take `COc1cc(N)c(Cl)cc1C(=O)NC1CCN(Cc2ccccc2)CC1`: the Potency result in [15], in assay [16], in [1], in assay [2], in assay [4] and in assay [5] was “inactive” in each case. Moreover, the Potency entry in [6], in [10], in [11], in assay [12], in [13] and in assay [14] was “inactive” throughout. The Potency in [3], in assay [7] and in assay [9] was 19 µM (active) in each case. Moreover, the outcome in [8] was inactive.

Regarding `CC(C)=CCC[C@](C)(O)[C@@H]1CC=C(C)CC1`, the Potency entry in assay [15], in assay [16], in [2], in assay [3], in assay [4] and in [5] was “inactive” throughout. Also, the Potency result in assay [7], in [10] and in assay [12] was “inactive” throughout. Besides, the outcome in [19] was inactive. In addition, the Potency in assay [6] is 49 µM (active); in assay [11] it was 43.6 µM (active); in [13], 43.6 µM (active); in [14] it was 49 µM (active). In addition, the max response in assay [9] is -6.23%.
